According to PubChem BioAssay (NCI):
The panel holds about 79,000 compounds, 15% with a hit somewhere; the sample as a whole holds those more often. Calls of active or inactive are those of the source. No stated cut-off is given here; in the data, active means growth inhibition above about 70%; inactive means the rest.

Assay: NCI Yeast Anticancer Drug Screen. Data for the bub3 strain (AID 167)
Settings: S. cerevisiae bub3 mutant strain, stronger effect = higher value
Description: Growth inhibition of yeast strains with defined genetic alterations is measured as a screen for potential anti-cancer activity. Selected strains with alterations in DNA damage repair or cell cycle control were exposed to compounds and growth inhibition was measured relative to vehicle treated controls. The strain used in this assay is bub3

[1] = at 5.0 µM (retest, dose inferred, filed as 0.5)
[2] = at 50.0 µM (retest, dose inferred, filed as 5.0)

Measured: growth inhibition

COc1cc([C@@H]2c3cc4c(cc3[C@@H](NC(=O)NO)[C@H]3COC(=O)[C@H]23)OCO4)cc(OC)c1O
inactive: at 1.2 µM -3% | at 3.7 µM -3% | [1] 3% | at 11.0 µM -2% | at 33.0 µM -4% | [2] -13% | at 50.0 µM -5.95% | at 100.0 µM -3%

O=C(/C=C/c1ccsc1)c1cccs1
active: at 100.0 µM 97%
inactive: at 1.2 µM 1% | at 3.7 µM 28% | [1] -11% | at 11.0 µM 11% | at 33.0 µM 23% | [2] 66% | at 50.0 µM 15.2%

N#CCCC1C(C#N)C2(Cl)CC1(Cl)C(Cl)=C2Cl (stereo not given)
active: [2] 73% | at 50.0 µM 89.2% | at 100.0 µM 96%
inactive: at 1.2 µM -1% | at 3.7 µM -6% | [1] -8% | at 11.0 µM -15% | at 33.0 µM 58%

CS(=O)(=O)O.[Ag]
inactive: [1] 4%
active: at 1.2 µM 80% | at 3.7 µM 98% | at 11.0 µM 99% | at 33.0 µM 96% | [2] 98% | at 50.0 µM 92% | at 100.0 µM 97%

C/C(=N\Sc1ccccc1)c1ccccc1O
inactive: at 1.2 µM 0% | at 3.7 µM 2% | [1] -62% | at 11.0 µM -1% | at 33.0 µM 5% | [2] 55% | at 50.0 µM 49.2% | at 100.0 µM 53%
